Our source for the inhibition of ligand binding values is PubChem BioAssay AID1211 (NMMLSC, 2008).

Activity calls are given as the source filed them. How the calls were made is not given here.

The target of the test is Estrogen receptor (Homo sapiens) (UniProt P03372). Kind of test: displacement of fluorescent estrogen from ERalpha – cell-based, Cos7 ERalpha-GFP, flow cytometry, primary screen (AID 1211).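 Further: 0% = DMSO vehicle wells and 100% = no E2-Alexa633 signal left.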 The following applies: fluorescent ligand competition, stronger effect = higher value. (In flow cytometry, cells or beads pass a laser one at a time.)
Sequence of Estrogen receptor (Homo sapiens) (P03372 whole entry, looked up): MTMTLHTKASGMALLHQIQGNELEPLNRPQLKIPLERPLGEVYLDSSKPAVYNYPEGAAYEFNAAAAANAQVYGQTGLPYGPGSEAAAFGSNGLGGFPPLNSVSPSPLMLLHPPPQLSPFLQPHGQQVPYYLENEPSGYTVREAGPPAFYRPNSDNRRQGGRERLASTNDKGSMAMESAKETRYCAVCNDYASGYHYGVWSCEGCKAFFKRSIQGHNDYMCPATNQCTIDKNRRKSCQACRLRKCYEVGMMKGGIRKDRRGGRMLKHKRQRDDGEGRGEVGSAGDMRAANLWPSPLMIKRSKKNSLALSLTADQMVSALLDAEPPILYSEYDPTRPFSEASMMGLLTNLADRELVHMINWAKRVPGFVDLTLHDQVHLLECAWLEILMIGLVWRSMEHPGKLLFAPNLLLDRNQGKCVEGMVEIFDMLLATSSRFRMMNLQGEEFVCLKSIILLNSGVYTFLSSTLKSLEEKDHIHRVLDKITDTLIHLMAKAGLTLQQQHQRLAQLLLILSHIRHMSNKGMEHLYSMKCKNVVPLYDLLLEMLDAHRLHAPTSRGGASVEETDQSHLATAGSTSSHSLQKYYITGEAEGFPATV

Regarding `Cc1ccc(Cc2cncc(O)c2)cc1S(=O)(=O)O`, the inhibition of ligand binding is, setting by setting: (at 10 µM) 36% (inactive); (binding inhibition, at 0.1 µM) 20%.
On the same counts, the results for `Cc1ccc(C2=Nc3ccccc3N=C(c3ccco3)C2)c(O)c1` are 2% (inactive) and 26%.
With `COc1cc2c(cc1OC)C(Cc1ccc(O)cc1)N(C)CC2` (stereo not drawn), the inhibition of ligand binding by setting is: (at 10 µM) 0% (inactive); (binding inhibition, at 0.1 µM) 16%.
Turning to `Cc1ccnc(NS(=O)(=O)c2ccc(NC(=O)Cc3cccs3)cc2)n1`, the inhibition of ligand binding is, setting by setting: (at 10 µM) 31% (inactive); (binding inhibition, at 0.1 µM) 63%.
For `Cc1occc1C(=O)NCc1cccc(CNC(=O)c2ccoc2C)c1` the same measures were 39% (inactive) and 26%.
On the same counts, the results for `COCCNC(=O)c1c(N)n(/N=C/c2cccs2)c2nc3ccccc3nc12` are 41% (inactive) and 6%.
For `CCc1ccc2nc(NC(=O)c3ccc4c(=O)[nH]c(CN5CCOCC5)nc4c3)sc2c1` the same measures were 32% (inactive) and 9%.
Take `COc1cc(NC(=O)c2cccs2)c(C(=O)OCC(=O)NCc2ccco2)cc1OC`: the inhibition of ligand binding reads like this: (at 10 µM) 22% (inactive); (binding inhibition, at 0.1 µM) 20%.
On the same counts, the results for `Cc1cc(C)c(C(=O)COc2cccnc2[N+](=O)[O-])cc1C` are 19% (inactive) and 30%.
On the same counts, the results for `COC(=O)c1c(NC(=O)Cc2cccs2)sc2c1CCCC2` are 57% (active) and 70%.
For `COc1ccccc1NC(=O)c1ccccc1NC(=O)c1cc(Cl)ccc1NC(=O)c1ccco1` the same measures were 32% (inactive) and 3%.
Take `CCOC(=O)c1c(C)[nH]c(C)c1C(=O)CSc1nnc(-c2cc(OC)c(OC)c(OC)c2)o1`: the inhibition of ligand binding was 57% (inactive) (at 10 µM) and 38% (binding inhibition, at 0.1 µM).
For `O=C1C2CC=C(Cl)CC2C(=O)N1CCCCCCN1C(=O)C2CC=C(Cl)CC2C1=O` (stereo not drawn), the inhibition of ligand binding was 36% (inactive) (at 10 µM) and 34% (binding inhibition, at 0.1 µM).
Take `CC1CCc2c(sc(NC(=O)c3ccc(Cn4cc([N+](=O)[O-])cn4)o3)c2C#N)C1` (stereo not drawn): the inhibition of ligand binding was 44% (inactive) (at 10 µM) and 39% (binding inhibition, at 0.1 µM).
On the same counts, the results for `COC1=C/C(=C/c2c(N)n3cc(C)sc3nc2=O)C=CC1=O` are 34% (inactive) and 10%.
Turning to `CCCCOC(=O)c1c(C)oc2ccc(NS(=O)(=O)c3ccc4c5c(cccc35)C(=O)N4)cc12`, the inhibition of ligand binding (at 10 µM) was 66% (active) and the inhibition of ligand binding (binding inhibition, at 0.1 µM) was determined as 51%.
On the same counts, the results for `CN=c1scc(C)n1/N=C/c1ccc(O)cc1O` are 0% (inactive) and 3%.
`COc1ccc2nc3oc(C(=O)N4CCN(c5cccc(C(F)(F)F)c5)CC4)cc3cc2c1`: the inhibition of ligand binding (at 10 µM) is 45% (inactive) and the inhibition of ligand binding (binding inhibition, at 0.1 µM) is 19%.
For `O=C(Nc1ccccc1N1CCOCC1)c1cc(-c2ccco2)nc2ccccc12` the same measures were 15% (inactive) and 22%.
As to `CCOc1cc(N2CCOCC2)c(OCC)cc1NC(=O)c1cc(-c2ccco2)nc2ccccc12`, the inhibition of ligand binding (at 10 µM) is 24% (inactive) and the inhibition of ligand binding (binding inhibition, at 0.1 µM) is 4%.
On the same counts, the results for `Cc1cc(-c2nn3c(-c4ccccc4)nnc3s2)c2ccccc2n1` are 23% (inactive) and 24%.
In the case of `CN(C)c1ccc(N=Cc2ccco2)cc1`, the inhibition of ligand binding is 37% (inactive) (at 10 µM) and 23% (binding inhibition, at 0.1 µM).
On the same counts, the results for `CN(c1ccccc1C(=O)O)S(=O)(=O)c1ccc2c3c(cccc13)C(=O)N2` are 40% (inactive) and 12%.
With `Cn1ccnc1SCC(=O)Nc1ccc2nc(SCC(=O)NC3CC3)sc2c1`, the inhibition of ligand binding was 30% (active) (at 10 µM) and 78% (binding inhibition, at 0.1 µM).
For `O=C1/C(=C\c2ccco2)SC(=S)N1c1ccc(O)cc1`, the inhibition of ligand binding is 61% (inactive) (at 10 µM) and 31% (binding inhibition, at 0.1 µM).
On the same counts, the results for `Cc1cc(NC(=O)CSc2cn(CCNC(=O)c3ccc(Cl)cc3)c3ccccc23)no1` are 15% (inactive) and 37%.
For `O=C(O)C1Nc2c(C(=O)N3CCOCC3)cccc2C2C=CCC12` (stereo not drawn) the same measures were 28% (inactive) and 15%.
`CCOc1ccccc1N1CSC2=C(C#N)C(c3c(OC)ccc4ccccc34)CC(=O)N2C1` (stereo not drawn): the inhibition of ligand binding (at 10 µM) was 19% (inactive) and the inhibition of ligand binding (binding inhibition, at 0.1 µM) turned out to be 17%.
For `O=C(CSc1nc(C2CCCCC2)n(-c2ccccc2)n1)NCC(F)(F)F` the same measures were 41% (inactive) and 46%.
For `Nc1ccc2oc(-c3ccc4nc[nH]c4c3)nc2c1` the same measures were 31% (inactive) and 55%.
On the same counts, the results for `Oc1ccc(N=Cc2ccc(O)c(O)c2)cc1` are 0% (inactive) and 41%.
As to `CCCC1=NN2C(=N)/C(=C\c3ccc(SCc4ccco4)o3)C(=O)N=C2S1`, the inhibition of ligand binding is, setting by setting: (at 10 µM) 14% (inactive); (binding inhibition, at 0.1 µM) 26%.
On the same counts, the results for `O=c1cc(-c2ccco2)oc2c1ccc1ccccc12` are 48% (inactive) and 4%.
For `CCCN(CCC)S(=O)(=O)c1ccc(NC(=O)Cc2cccs2)cc1` the same measures were 34% (inactive) and 18%.
For `Oc1ccc(-c2cn3c(n2)SCC3)cc1` the same measures were 37% (inactive) and 22%.
As to `Oc1ccc(/C=C/c2nc(-c3ccccc3O)n(-c3ccccc3)n2)cc1`, the inhibition of ligand binding by setting is: (at 10 µM) 11% (inactive); (binding inhibition, at 0.1 µM) 58%.
In the case of `O=C(N/N=C/c1cccc(Oc2ccc([N+](=O)[O-])cc2[N+](=O)[O-])c1)c1cncc(Br)c1`, the inhibition of ligand binding is 21% (inactive) (at 10 µM) and 63% (binding inhibition, at 0.1 µM).
Turning to `O=c1c2c([nH]c3ccccc13)C(=C1CCCC1)CC2`, the inhibition of ligand binding was 0% (inactive) (at 10 µM) and 36% (binding inhibition, at 0.1 µM).
For `C=CCn1c(COc2cccc(C)c2)nnc1SCC(=O)NC(=O)NCc1ccco1` the same measures were 9% (inactive) and 31%.
For `O=C(Cn1c(=O)n(Cc2ccco2)c(=O)c2c3c(sc21)CCCCC3)Nc1ccccc1` the same measures were 51% (inactive) and 39%.
Regarding `COCc1cc(=O)n2c(-c3ccc(C)cc3)n[nH]c2n1`, the inhibition of ligand binding reads like this: (at 10 µM) 40% (inactive); (binding inhibition, at 0.1 µM) 62%.
For `O=C(OCC(=O)N1CCN(C(=O)c2ccco2)CC1)c1cc(-c2ccco2)nc2ccccc12` the same measures were 34% (active) and 77%.
For the compound `c1coc(-c2nnc3sc(Cc4cccs4)nn23)c1`, the inhibition of ligand binding was 24% (inactive) (at 10 µM) and 14% (binding inhibition, at 0.1 µM).
For `COc1ccc(-c2nc(C(N)=O)c3[nH]c(=O)n(-c4cccc(Cl)c4)c3n2)cc1OC` the same measures were 0% (inactive) and 6%.
On the same counts, the results for `CCC(=O)Oc1ccc(/C(CC)=C(\CC)c2ccc(OC(=O)CC)cc2)cc1` are 77% (active) and 86%.
Consider `CC(Cc1ccc(O)c(O)c1)C(C)Cc1ccc(O)c(O)c1` (stereo not drawn), for which the inhibition of ligand binding is 47% (inactive) (at 10 µM) and 3% (binding inhibition, at 0.1 µM).
For `COc1ccc2c(c1)c1nc3ccccc3nc1n2CCCN1C(=O)c2ccccc2C1=O` the same measures were 46% (inactive) and 33%.
For `Cc1cc(C)nc(NC(=O)CSc2nn(C)c(=S)s2)n1` the same measures were 23% (inactive) and 34%.
For `Cc1ccnc(NS(=O)(=O)c2ccc(NC(=O)c3cc(-c4ccc(Br)cc4)nc4ccccc34)cc2)n1`, the inhibition of ligand binding was 49% (inactive) (at 10 µM) and 47% (binding inhibition, at 0.1 µM).
For `Cc1cc(C(=O)O)ccc1-n1c(C)ccc1C` the same measures were 43% (inactive) and 58%.
In the case of `O=c1oc2ccccc2n1CCn1c2ccccc2c2nc3ccccc3nc21`, the inhibition of ligand binding was 27% (inactive) (at 10 µM) and 28% (binding inhibition, at 0.1 µM).
For `CCC1(C)NC(=O)N(CC(=O)Nc2sc3c(c2C(N)=O)CCC3)C1=O` (stereo not drawn) the same measures were 15% (inactive) and 16%.
Take `COc1ccc(-c2nn(-c3ccccc3)cc2/C=C2/SC(=S)N(Cc3ccco3)C2=O)c(C)c1`: the inhibition of ligand binding was 21% (active) (at 10 µM) and 67% (binding inhibition, at 0.1 µM).
On the same counts, the results for `O=c1cc(-c2ccc(O)c(O)c2)oc2c(C3O[C@H](CO)[C@@H](O)[C@H](O)[C@H]3O)c(O)cc(O)c12` (stereo partly drawn) are 28% (inactive) and 27%.
For `CC1(C)CCCN(C(=O)c2coc(=O)c(Br)c2)C1` the same measures were 33% (inactive) and 25%.
On the same counts, the results for `COc1cc(/C=C2\OC(=O)c3c(OC)cccc32)ccc1O` are 24% (inactive) and 28%.
In the case of `COc1ccc(C2Nc3ccccc3C(=O)N2Cc2ccccc2)cc1Cn1nnc2ccccc21` (stereo not drawn), the inhibition of ligand binding is 54% (inactive) (at 10 µM) and 19% (binding inhibition, at 0.1 µM).
On the same counts, the results for `Nc1cc2sc(-c3ccc(C(=O)O)cc3)nc2cc1Cl` are 24% (inactive) and 49%.
On the same counts, the results for `COc1cc2cc(C(c3nnnn3C3CCCC3)N3CCc4ccccc43)c(=O)[nH]c2cc1OC` (stereo not drawn) are 36% (inactive) and 56%.
For `Oc1ccccc1N=Nc1nc(-c2ccccc2)c(-c2ccccc2)[nH]1` the same measures were 52% (inactive) and 27%.
For the compound `Cc1oc2cc(O)ccc2c(=O)c1Oc1ccccc1`, the inhibition of ligand binding (at 10 µM) is 58% (active) and the inhibition of ligand binding (binding inhibition, at 0.1 µM) stood at 93%.
On the same counts, the results for `COc1cc2c(cc1O)CC[n+]1cc3c(OC)c(OC)ccc3cc1-2` are 46% (inactive) and 9%.
For `Nc1ccc2nn(-c3cccc4ccccc34)nc2c1` the same measures were 0% (inactive) and 12%.
On the same counts, the results for `CCOC(=O)c1sc(NC(=O)c2ccc3ncsc3c2)nc1C` are 33% (inactive) and 36%.
In the case of `O=C(Nc1nc(-c2ccc(S(=O)(=O)N3CCOCC3)cc2)cs1)c1ccccc1`, the inhibition of ligand binding (at 10 µM) is 48% (inactive) and the inhibition of ligand binding (binding inhibition, at 0.1 µM) is 25%.
For `ON=C1/C(=N\O)CC2(C/C1=N/O)OCCO2` the same measures were 33% (inactive) and 48%.
On the same counts, the results for `COc1ccc2[nH]c3nc(SCc4nnc(-c5ccc(C)cc5)o4)nnc3c2c1` are 64% (inactive) and 3%.
Regarding `CC(O)C1CCC2C3CC[C@H]4CC(O)CCC4(C)C3CC3(OCCO3)C12C` (stereo partly drawn), the inhibition of ligand binding was 33% (inactive) (at 10 µM) and 1% (binding inhibition, at 0.1 µM).
As to `C/C(N)=C(/C#N)C(=O)CSc1nnc(COc2ccccc2Cl)o1`, the inhibition of ligand binding is, setting by setting: (at 10 µM) 20% (inactive); (binding inhibition, at 0.1 µM) 8%.
On the same counts, the results for `COc1ccc(C2CC(c3ccccc3)=NN2c2ccc(N)cc2)cc1` (stereo not drawn) are 19% (inactive) and 47%.
For `O=C(c1cc2c(s1)CCC2)N1CCN(c2ccccc2)CC1` the same measures were 16% (active) and 70%.
On the same counts, the results for `O=C(CSc1nc2c(cnn2-c2ccccc2)c(=O)[nH]1)c1ccc(Cl)cc1` are 18% (inactive) and 1%.
With `Cc1nnc(SCC(=O)NC(=O)NCc2ccco2)n1Cc1ccccc1`, the inhibition of ligand binding was 8% (inactive) (at 10 µM) and 12% (binding inhibition, at 0.1 µM).
Consider `CCCSc1nc(C)c(-c2csc(C(C#N)=C3CCCC3)n2)cc1C#N`, for which the inhibition of ligand binding by setting is: (at 10 µM) 37% (inactive); (binding inhibition, at 0.1 µM) 44%.
On the same counts, the results for `CCOC(=O)C1CCCN(C(=O)c2cc3ncc(Br)cn3n2)C1` (stereo not drawn) are 3% (inactive) and 41%.
For the compound `O=S(=O)(NCc1csc(-c2cccnc2)n1)c1ccc(Cl)s1`, the inhibition of ligand binding reads like this: (at 10 µM) 45% (inactive); (binding inhibition, at 0.1 µM) 6%.
For `CCOC(=O)c1ccc(NC(=O)CSc2nc(C)cc(=O)[nH]2)cc1` the same measures were 49% (inactive) and 21%.
On the same counts, the results for `O=C(Cc1cccs1)Nc1ccccn1` are 0% (inactive) and 16%.
For `COc1ccc(N2Cc3cccc(C(=O)O)c3C2=O)cc1` the same measures were 26% (inactive) and 44%.
For `O=C1C(c2ccnc3ccccc23)=C(O)c2ccccc21`, the inhibition of ligand binding reads like this: (at 10 µM) 26% (inactive); (binding inhibition, at 0.1 µM) 28%.
On the same counts, the results for `Cc1ccc(-n2nnnc2SCC(=O)Nc2cccc(NC(=O)c3ccco3)c2)cc1C` are 46% (inactive) and 7%.
For `CCn1c(SCC(=O)c2ccc(O)c(O)c2)nnc1-c1ccccc1OC` the same measures were 54% (inactive) and 16%.
In the case of `CS(=O)(=O)c1ccc2nc(NC(=O)CCC(=O)c3cccs3)sc2c1`, the inhibition of ligand binding by setting is: (at 10 µM) 33% (inactive); (binding inhibition, at 0.1 µM) 14%.
On the same counts, the results for `COc1ccc2c(c1)c(=O)oc1cc3oc(C)c(C)c3cc12` are 3% (inactive) and 16%.
